The text below walks through data of PubChem BioAssay AID1347416 (National Center for Advancing Translational Sciences (NCATS), 2020).

The campaign covered roughly 4,100 compounds. About 1,600 (39%) were called active. Not shown: some 25% with an inconclusive outcome. Calls follow the shape of the dose curve; as a rule, active = well fitted inhibition curve with a large enough effect; inconclusive = small, poorly fitted or top-dose-only effect; inactive = no such curve, though single readings can be large or run the other way. Some of the results follow. A call without a number means that no potency is given here.
Potency is read from the fitted curve at half-maximal effect.

This assay is described as follows: qHTS Validation assay for Inhibitors of Plasmodium falciparum Dd2 growth in vitro. Also: nearly all actives have a fitted effect of over 70% in size. The following applies: P. falciparum Dd2 in RBCs, SYBR Green growth, 72 h; series mostly up to 28.7 µM. Put shortly: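 P. falciparum Dd2-infected red blood cells (2.5% hematocrit, 0.3% parasitemia) grown 72 h at 37 °C under 5% O2 with compounds in a titration, 29 uM to 0.5 nM final. Growth read as SYBR Green-1 fluorescence after ~16 h lysis; artesunate 300 nM as positive control.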
A general note: In qHTS, concentration-response curves come from the screen itself.
`O=C(Nc1ccc(-c2nc3cc(NC(=O)c4ccccc4F)ccc3o2)cc1)c1ccccc1F`: the Potency result is “inactive”.
The value for `COc1ccc(-c2noc(-c3cccn3CC(=O)NC(C)C)n2)cc1F` was “inactive”; that for `O=C1C(Nc2ccccc2)=C/C(=N/S(=O)(=O)c2cccs2)c2ccccc21` was 0.335 µM (active).
The value for `CCOC(=O)N1CCN(c2nc3ccccn3c(=O)c2C=O)CC1` was “inactive”; that for `CCCCC(=O)NC(c1cccc([N+](=O)[O-])c1)c1c(OC(C)=O)ccc2ccccc12` (configuration not stated) was 3.76 µM (active).
For the molecule `Cc1ccc(Oc2c(C)nc(-c3ccccc3)[nH]c2=O)cc1`, the Potency is 5.31 µM (active).
With `Cc1ccc(C(=O)N2CCc3cc(CNC(=O)CCc4ccccc4)ccc32)cc1` the entry was “inactive”.
With `N#C/C(=C\c1ccc(Cl)cc1)c1nc(-c2cc3ccccc3oc2=O)cs1` the entry was “inactive”; with `CC1CCCN(Cc2c(O)ccc3c(=O)c(-c4ccc(Cl)cc4)c(C(F)(F)F)oc23)C1` (configuration not stated), 0.842 µM (active); with `Cc1c(O)c(CN(C)C)cc2c1oc(=O)c1ccccc12`, 4.22 µM (active).
The value for `CN(C1CCCCC1)S(=O)(=O)c1ccc2c(c1)c(=O)c(C(=O)N1CCN(c3ccccc3F)CC1)cn2C` was “inactive”; that for `N#Cc1ccc(NC(=O)Nc2ccc(Cl)cc2)cc1` was 5.31 µM (active).
As to `Cc1ccc2oc(-c3cccc(NC(=O)c4cccc5c(Cl)cccc45)c3)nc2c1`, the Potency entry is “inactive”.
With `O=C(/C=C/c1ccco1)NC(=S)Nc1ccccc1N1CCCC1` the figure was 2.66 µM (active).
The value for `COC(=O)[C@@H]1Cc2ncn(C(C)C)c2CN1S(=O)(=O)c1cccc(C(F)(F)F)c1` was “inactive”; that for `Cc1nn(C)c2nc(-c3ccccn3)nc(N3CCC4(CC3)COC(=O)O4)c12` was “inactive”; that for `O[C@@H]1CC(CNCc2cccc(Cl)c2)(COc2ccccc2)C[C@@H]1O` (some centres not stated) was 3.85 µM (active).
The value for `CCn1cnnc1-c1nn(C)c2c1CN(C(=O)CC(C)C)CC2` was “inactive”.
On to `CCC(C)c1ccc(N(C(=O)c2ccco2)C(C(=O)NC2CCCC2)c2cccnc2)cc1` (configuration not stated), for which the Potency is 6.68 µM (active).
The value for `COc1nc(N=C(N)N)nc2c(C)cccc12` was “inactive”.
The value for `COc1ccc(-c2noc(CCCC(=O)N3CCCC3c3nc(C4CCOCC4)no3)n2)cc1OC` (configuration not stated) was “inactive”; that for `CCCCCn1c(=O)[nH]c2cc(C(=O)NCc3ccc(OC)cc3)ccc2c1=O` was “inactive”.
The value for `c1ccc(-c2noc(-c3ccn4c(CN5CCSCC5)nnc4c3)n2)cc1` was “inactive”; that for `COc1ccc(/C=N/Nc2cc(C)nc3ccccc23)cc1` was 2.11 µM (active).
As to `O=C(Nc1ccc2c(N3CCOCC3)ncnc2c1)c1cccc(Br)c1`, the Potency was 4.22 µM (active).
As for `COc1nc2c(cc1CNC(=O)C(C)(C)OC)C(=O)N(CCc1ccccn1)C2`, the Potency result was “inactive”.
With `COCC(=O)Nc1ccc2c(c1)OCC(=O)N2Cc1ccc(C)cc1` the entry was “inactive”.
With `CC1CC(C)CN(C(=O)CNC(=O)c2sc3ccccc3c2Cl)C1` (configuration not stated) the entry was “inactive”; with `Nc1ccc2nc(-c3cccnc3)[nH]c2c1`, “inactive”.
Regarding `Cc1cc(C)c(CNC(=O)c2cc(-c3cccnc3)cc3c2OCCN3C(C)C)c(=O)[nH]1`, the Potency was 19.3 µM (active).
The value for `CN(Cc1ccccc1)Cc1ccccc1OCC(O)CN1CCCCC1` (configuration not stated) was 1.5 µM (active); that for `CCN(CC)C(=O)C[C@@H]1c2nc(NC(=O)c3cccc(F)c3)sc2C[C@@H]2[C@](C)(CO)[C@H](O)CC[C@]21C` was 9.44 µM (active).
The value for `CCC(=O)N1CCc2cc(S(=O)(=O)NCCC(=O)Nc3ccc(OC)c(Cl)c3)ccc21` was “inactive”.
With `O=C(Nc1ccncc1)c1ccc(Cl)c(Cl)c1` the entry was “inactive”.
Turning to `O=C(c1ccc2c(c1)N(Cc1ccc(Cl)cc1)C(=O)c1ccccc1S2(=O)=O)N1CCCC1`, the Potency result was “inactive”.
With `CN(C)Cc1cc(CC2(NCc3ccc(C#N)cc3)COC2)no1` the entry was “inactive”; with `NC(=O)C1CCN(CC(=O)Nc2cccc(C(=O)Nc3cccc(C(F)(F)F)c3)c2)CC1`, 6.68 µM (active); with `CNCC(=O)N1C[C@@H](C(=O)O)[C@H](c2ccccc2)C1`, “inactive”.
With `COc1ccccc1CN(C)C1CCCc2ccccc21` (configuration not stated) the entry was “inactive”; with `O=C(Nc1nc(-c2ccccn2)cs1)c1ccc(F)c(S(=O)(=O)N2CCOCC2)c1`, 2.11 µM (active).
On to `Cc1ccccc1C1C(C#N)=C2N=C(N)c3c(sc4c3CCCCC4)N2C2=C1C(=O)CCC2` (configuration not stated), for which the Potency was 2.66 µM (active).
With `Cc1cc(NC(=O)CSc2nc3c(c(=O)n2Cc2ccccc2)SC(C)C3)no1` (configuration not stated) the entry was “inactive”; with `COc1ccc(C(=O)NCc2nnc3ccc(-c4ccc(Cl)cc4)nn23)cc1F`, “inactive”.
The value for `COc1ccc(CCNC(=O)c2cc3c(=O)n4cccc(C)c4nc3n(CC3CCCO3)c2=N)cc1` (configuration not stated) was “inactive”.
Turning to `CN(C)c1ccc(C(=O)N[C@H]2CO[C@H]3[C@@H]2OC[C@@H]3n2cc(COc3ccccc3)nn2)cc1`, the Potency result was “inactive”.
The value for `COc1ccc(-c2noc(-c3cccn3CC(=O)Nc3ccccc3C)n2)cc1F` was 5.31 µM (active); that for `CC(C)(C)Nc1nc(NC(C)(C)C)nc(-n2ccnc2)n1` was 4.73 µM (active); that for `CC(C)Oc1ccc2c(NC(=O)c3ccn(C)n3)nn(CC(F)(F)F)c2c1` was “inactive”.
The value for `COC(=O)c1cc(NC(=O)CC2C(=O)OCCN2Cc2ccccc2)cc(C(=O)OC)c1` (configuration not stated) was “inactive”; that for `COc1cccc(CN(C)C2CCc3ccccc32)c1` (configuration not stated) was “inactive”.
With `CCc1c(C)[nH]c2ccccc2c1=O` the figure was 10.6 µM (active); with `CCCNc1c(NC(=O)COc2ccc(Cl)cc2)c(=O)oc2ccccc12`, “inactive”; with `CCN(CC)CCCC(C)Nc1cc(/C=C/c2ccccc2Cl)nc2cc(Cl)ccc12` (configuration not stated), 0.842 µM (active).
Regarding `COc1ccc(-n2nc(C3CCN(Cc4ccc(C(F)(F)F)cc4)CC3)[nH]c2=O)cc1`, the Potency result was “inactive”.
With `Cc1ccc(NC2=C(c3ccc(C(F)(F)F)cc3)C(=O)c3ccccc32)cc1C` the figure was 2.11 µM (active).
With `COc1ccc(OC)c(NC(=O)c2ccc3c(c2)N(S(=O)(=O)c2ccccc2)CC3)c1` the entry was “inactive”; with `CCn1ncc(Cl)c1C(=O)Nc1ccncc1`, “inactive”.
With `Cc1ccc([S+](=O)([O-])NC2CCCN(c3nc4ncccc4o3)C2)cc1` (configuration not stated) the entry was “inactive”; with `Cc1noc(C)c1-c1cc2cc(CN(C)C)oc2c(NCCc2ccccc2)n1`, 13.7 µM (active).
`Cc1ccc(NC(=O)CSc2n[nH]c(-c3ccccn3)n2)cc1`: the Potency entry is “inactive”.
The value for `COc1ccccc1-c1cc(C(=O)N2CCN(S(=O)(=O)c3ccc(C)cc3)CC2)[nH]n1` was 7.5 µM (active); that for `Cc1cc(C)cc(N2CCN(c3cc(C4CC(O)C4)nc(C)n3)CC2=O)c1` (configuration not stated) was “inactive”.
